# Test results taken from the antibiotic and cytotoxicity screens of Wong et al. (2023).
# In all, about 39,000 compounds went through this assay and about 1,500 (3.8%) were called active. The entries come from a sample that favours actives as a whole.
# System: HSkMC (human skeletal muscle cells)
# Assay: cytotoxicity call (relative viability < 0.9)
# Conditions: 10 µM
row,SMILES,cytotoxicity call
1,CC(=O)[C@]1(N)Cc2c(O)c3c(c(O)c2[C@@H](O[C@H]2C[C@H](O)[C@H](O)CO2)C1)C(=O)c1ccccc1C3=O,active
2,C[C@H]1CN([C@@H](C)CO)C(=O)c2cccc(NC(=O)c3nc4ccccc4s3)c2O[C@H]1CN(C)S(C)(=O)=O,inactive
3,C[C@@H]1CN([C@@H](C)CO)C(=O)c2cc(NC(=O)Nc3ccc4c(c3)OCO4)ccc2O[C@@H](C)CCCCO[C@@H]1CN(C)Cc1ccc(C(F)(F)F)cc1,inactive
4,C[C@@H]1CCCCO[C@@H](CN(C)C(=O)Nc2ccc3c(c2)OCO3)[C@@H](C)CN([C@H](C)CO)C(=O)c2cc(NC(=O)NC3CCCCC3)ccc2O1,inactive
5,C[C@@H]1CCCCO[C@@H](CN(C)S(=O)(=O)c2ccc(F)cc2)[C@@H](C)CN([C@H](C)CO)C(=O)c2cc(NC(=O)c3ccccc3)ccc2O1,inactive
6,C[C@@H]1CN([C@@H](C)CO)C(=O)c2cc(NC(=O)Nc3ccc(C(F)(F)F)cc3)ccc2O[C@@H]1CN(C)C(=O)Nc1ccc2c(c1)OCO2,active
7,C[C@@H]1CN([C@@H](C)CO)C(=O)c2cc(N(C)C)ccc2O[C@@H](C)CCCCO[C@@H]1CN(C)C(=O)Nc1cccc2ccccc12,inactive
8,COc1cccc2c1C(=O)c1c(O)c3c(c(O)c1C2=O)C[C@@](O)(C(=O)CO)C[C@@H]3O[C@H]1C[C@H](N)[C@@H](O)[C@H](C)O1,inactive
9,COc1cc2c(NC3CCN(C(C)C)CC3)nc(N3CCC(F)(F)CC3)nc2cc1OCCCN1CCCC1,active
10,C[C@@H]1CCCCO[C@@H](CN(C)C(=O)Cc2ccccc2)[C@H](C)CN([C@@H](C)CO)C(=O)c2cc(NS(=O)(=O)c3ccc(Cl)cc3)ccc2O1,inactive
11,C[C@H](CO)N1C[C@H](C)[C@H](CN(C)Cc2ccc3c(c2)OCO3)OCCCC[C@H](C)Oc2ccc(NC(=O)Nc3ccc(C(F)(F)F)cc3)cc2C1=O,active
12,COc1ccc(S(=O)(=O)Nc2ccc3c(c2)C(=O)N([C@H](C)CO)C[C@@H](C)[C@H](CN(C)Cc2ccc(-c4ccccc4)cc2)O3)cc1,inactive
13,C[C@H](CO)N1C[C@H](C)[C@H](CN(C)C(=O)Nc2ccc3c(c2)OCO3)Oc2ccc(NC(=O)Nc3ccc(C(F)(F)F)cc3)cc2CC1=O,inactive
14,C[C@H](CO)N1C[C@H](C)[C@@H](CN(C)Cc2ccncc2)OCCCC[C@H](C)Oc2ccc(NC(=O)Nc3ccc(C(F)(F)F)cc3)cc2C1=O,inactive
15,COc1ccc(CN(C)C[C@H]2OCCCC[C@H](C)Oc3ccc(NC(=O)Nc4cccc5ccccc45)cc3C(=O)N([C@H](C)CO)C[C@@H]2C)cc1,inactive
16,COc1ccc([Si](C)(C)[C@H]2[C@H](CCn3cc(CCO)nn3)O[C@@]3(C(=O)N(Cc4cccc(N5C(=O)c6cccc7cccc5c67)c4)c4ccccc43)[C@@H]2C)cc1,inactive
17,Cc1noc(C)c1NC(=O)Nc1cccc2c1O[C@@H](CN(C)S(C)(=O)=O)[C@H](C)CN([C@@H](C)CO)C2=O,inactive
18,Cc1nnnn1CC(=O)Nc1ccc(F)cc1,inactive
19,C[C@@H]1CN([C@@H](C)CO)C(=O)c2cc(NS(=O)(=O)c3cccs3)ccc2O[C@@H](C)CCCCO[C@@H]1CN(C)C(=O)Nc1ccccc1,inactive
20,C[C@@H]1CN([C@@H](C)CO)C(=O)Cc2cc(NC(=O)Cc3cn(C)c4ccccc34)ccc2O[C@@H]1CN(C)Cc1ccc(Oc2ccccc2)cc1,inactive
21,COCC#Cc1ccc2c(c1)O[C@H](CN(C)S(=O)(=O)c1ccc(F)cc1)[C@H](C)CN([C@@H](C)CO)S2(=O)=O,inactive
22,C[C@@H]1CN([C@@H](C)CO)C(=O)c2cccc(NC(=O)Nc3ccc(C(F)(F)F)cc3)c2O[C@H]1CN(C)Cc1ccccc1,active

row,SMILES,cytotoxicity call
1,O=C(C[C@@H]1CC[C@@H]2[C@H](COC[C@@H](O)CN2S(=O)(=O)c2ccccc2)O1)N[C@@H]1CCN(Cc2ccccc2)C1,inactive
2,C[C@H]1CN([C@@H](C)CO)C(=O)c2cc(NC(=O)Nc3cccc4ccccc34)ccc2O[C@@H]1CN(C)S(=O)(=O)c1cccs1,inactive
3,C[C@@H]1CN([C@H](C)CO)C(=O)CCCn2cc(nn2)CO[C@@H]1CN(C)S(=O)(=O)c1ccc2ccccc2c1,inactive
4,Cn1nc(C2CC2)cc1N,inactive
5,CC(C)NC(=O)Nc1ccc2c(c1)CC(=O)N([C@@H](C)CO)C[C@H](C)[C@H](CN(C)C(=O)NC1CCCCC1)O2,inactive
6,CO[C@@H]1CN(C)C(=O)c2ccc(NS(=O)(=O)c3cn(C)cn3)cc2OC[C@H](C)N(CCC(F)(F)F)C[C@H]1C,inactive
7,C[C@H]1CCCCO[C@H](CN(C)C(=O)Nc2cccc3ccccc23)[C@@H](C)CN([C@@H](C)CO)C(=O)c2cc(NS(=O)(=O)c3ccc(Cl)cc3)ccc2O1,inactive
8,C[C@H](O)C#Cc1ccc2c(c1)O[C@@H](CN(C)C(=O)Cc1ccccn1)[C@H](C)CN([C@H](C)CO)S2(=O)=O,inactive
9,C[C@H](CO)N1C[C@H](C)[C@@H](CN(C)C(=O)Nc2ccc(F)cc2)Oc2c(NS(=O)(=O)c3cn(C)cn3)cccc2C1=O,inactive
10,C[C@H](CO)N1C[C@H](C)[C@@H](CN(C)Cc2ccc3c(c2)OCO3)Oc2cc(C#CCN(C)C)ccc2S1(=O)=O,inactive
11,C[C@H]1CN([C@@H](C)CO)C(=O)c2cccc(NC(=O)C3CCCCC3)c2O[C@@H]1CN(C)Cc1ccc(Cl)c(Cl)c1,inactive
12,C[C@H](CO)N1C[C@H](C)[C@@H](CN(C)Cc2ccc(Cl)c(Cl)c2)Oc2ccc(NC(=O)Nc3ccc4c(c3)OCO4)cc2CC1=O,active
13,CN1CCC(OC(c2ccccc2)c2ccccc2)CC1.Cl,inactive
14,C[C@H](CO)N1C[C@H](C)[C@@H](CN(C)S(=O)(=O)c2ccc(F)cc2)OCCCC[C@H](C)Oc2ccc(NC(=O)c3ccccc3)cc2C1=O,inactive
15,C[C@@H]1CN([C@H](C)CO)C(=O)c2cccc(NC(=O)Nc3ccc(C(F)(F)F)cc3)c2O[C@H]1CN(C)Cc1ccc(-c2ccccc2)cc1,inactive
16,C[C@@H]1CCCCO[C@H](CN(C)CC2CC2)[C@H](C)CN([C@@H](C)CO)C(=O)c2cc(NC(=O)Nc3ccc(C(F)(F)F)cc3)ccc2O1,active
17,C[C@H]1CN([C@@H](C)CO)C(=O)c2cc(NC(=O)Nc3cccc4ccccc34)ccc2O[C@H]1CN(C)Cc1ccc(C(F)(F)F)cc1,active
18,COc1ccc(NC(=O)Nc2ccc3c(c2)C(=O)N([C@H](C)CO)C[C@@H](C)[C@H](CN(C)S(=O)(=O)c2ccc(Cl)cc2)OCCCC[C@@H](C)O3)cc1,inactive
19,C[C@H]1CN([C@@H](C)CO)C(=O)c2cccc(NC(=O)Nc3ccccc3)c2O[C@@H]1CN(C)Cc1ccc(-c2ccccc2)cc1,inactive
20,C[C@@H]1CN([C@@H](C)CO)C(=O)c2cc(NC(=O)Nc3ccc(F)cc3)ccc2O[C@@H](C)CCCCO[C@@H]1CN(C)CC1CCCCC1,active
21,COc1cccc(OCc2ccc(Cn3nc(NC(=O)NCc4ccc(F)cc4)c4ccccc43)cc2)c1,inactive
